Reference: the supplement of paper PMC11732987, “Enantioselective OTUD7B fragment discovery through chemoproteomics screening and high-throughput optimisation” (Communications Chemistry, 2025)

Columns and labels:
Assay in all cases: log2 ratio of Biotin-Ahx-Ub-VS probe labelling (fragment/DMSO); higher = less target engagement (more negative = stronger competition), active = hit call of the paper (q ≤ 0.05, log2 ratio ≤ -1)
Conditions in all cases: compound concentration: 200 uM; treatment time: 3 h
USP19 = target: T1, USP19 (UniProt O94966)
T1 sequence (whole entry): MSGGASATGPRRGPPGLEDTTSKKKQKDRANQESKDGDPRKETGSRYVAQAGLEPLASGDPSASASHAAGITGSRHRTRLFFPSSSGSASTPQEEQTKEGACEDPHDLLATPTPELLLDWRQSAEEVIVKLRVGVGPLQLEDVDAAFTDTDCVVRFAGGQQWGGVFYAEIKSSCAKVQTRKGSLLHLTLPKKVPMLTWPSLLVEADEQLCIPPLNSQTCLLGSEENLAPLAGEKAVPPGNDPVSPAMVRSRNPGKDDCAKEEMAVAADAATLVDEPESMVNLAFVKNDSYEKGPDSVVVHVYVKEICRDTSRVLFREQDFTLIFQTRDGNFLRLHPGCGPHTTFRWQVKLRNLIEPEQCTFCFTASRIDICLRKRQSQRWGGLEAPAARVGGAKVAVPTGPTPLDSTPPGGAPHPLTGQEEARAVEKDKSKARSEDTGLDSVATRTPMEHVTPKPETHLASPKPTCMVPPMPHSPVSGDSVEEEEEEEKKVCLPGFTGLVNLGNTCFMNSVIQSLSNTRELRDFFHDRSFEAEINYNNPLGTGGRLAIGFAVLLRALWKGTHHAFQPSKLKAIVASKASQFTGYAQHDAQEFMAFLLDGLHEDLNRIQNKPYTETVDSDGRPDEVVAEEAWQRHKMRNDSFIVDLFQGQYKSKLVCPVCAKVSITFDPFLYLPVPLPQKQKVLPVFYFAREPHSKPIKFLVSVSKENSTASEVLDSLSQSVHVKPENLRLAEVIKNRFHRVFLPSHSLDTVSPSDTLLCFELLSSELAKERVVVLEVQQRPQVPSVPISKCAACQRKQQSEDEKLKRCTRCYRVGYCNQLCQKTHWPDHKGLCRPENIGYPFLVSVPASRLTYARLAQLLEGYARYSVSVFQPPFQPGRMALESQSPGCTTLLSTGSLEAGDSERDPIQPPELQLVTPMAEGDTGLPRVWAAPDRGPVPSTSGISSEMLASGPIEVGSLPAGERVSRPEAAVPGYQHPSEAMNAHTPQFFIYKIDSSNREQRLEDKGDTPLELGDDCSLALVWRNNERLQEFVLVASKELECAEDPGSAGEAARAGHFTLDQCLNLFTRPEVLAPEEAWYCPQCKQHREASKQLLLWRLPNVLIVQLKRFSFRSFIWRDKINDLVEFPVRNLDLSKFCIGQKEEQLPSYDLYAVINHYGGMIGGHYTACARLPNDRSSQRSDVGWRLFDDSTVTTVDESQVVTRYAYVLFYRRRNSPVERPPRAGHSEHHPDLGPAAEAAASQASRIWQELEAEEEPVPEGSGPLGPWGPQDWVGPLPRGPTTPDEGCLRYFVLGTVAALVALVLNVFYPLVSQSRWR
Method in brief: (§1)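 Global-median-normalised Spectronaut label-free quantities were compared by unpaired t-test, and values are average log2 ratios of fragment over vehicle. Only proteins with ≥2 unique peptides were used. HEK293T lysate (495 µg per sample) was treated in triplicate with fragment at 200 µM or vehicle for 3 h and then with Biotin-Ahx-Ub-VS at 0.5 µM final for 1 h. Labelled DUBs were then NeutrAvidin-enriched, digested with LysC and trypsin, and run by diaPASEF LC-MS/MS.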

USP22 = target: T2, USP22 (UniProt Q9UPT9)
T2 sequence (whole entry): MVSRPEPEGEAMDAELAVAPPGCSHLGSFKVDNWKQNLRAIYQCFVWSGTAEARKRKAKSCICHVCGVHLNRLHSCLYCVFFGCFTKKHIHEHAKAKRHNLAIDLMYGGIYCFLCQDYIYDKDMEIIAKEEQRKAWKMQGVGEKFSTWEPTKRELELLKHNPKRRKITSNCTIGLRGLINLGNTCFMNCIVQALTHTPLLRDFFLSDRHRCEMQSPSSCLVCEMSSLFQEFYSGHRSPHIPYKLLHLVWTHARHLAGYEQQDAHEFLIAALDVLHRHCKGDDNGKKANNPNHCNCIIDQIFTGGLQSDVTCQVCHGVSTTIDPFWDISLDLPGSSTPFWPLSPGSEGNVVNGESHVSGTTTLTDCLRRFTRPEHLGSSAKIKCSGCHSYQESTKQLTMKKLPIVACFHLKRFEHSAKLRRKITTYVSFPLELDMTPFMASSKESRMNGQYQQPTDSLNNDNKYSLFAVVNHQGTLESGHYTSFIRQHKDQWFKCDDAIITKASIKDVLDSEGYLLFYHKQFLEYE
Method in brief: as §1

USP24 = USP24 (UniProt Q9UPU5)
Method in brief: as §1

USP25 = target: T3, USP25 (UniProt Q9UHP3)
T3 sequence (whole entry): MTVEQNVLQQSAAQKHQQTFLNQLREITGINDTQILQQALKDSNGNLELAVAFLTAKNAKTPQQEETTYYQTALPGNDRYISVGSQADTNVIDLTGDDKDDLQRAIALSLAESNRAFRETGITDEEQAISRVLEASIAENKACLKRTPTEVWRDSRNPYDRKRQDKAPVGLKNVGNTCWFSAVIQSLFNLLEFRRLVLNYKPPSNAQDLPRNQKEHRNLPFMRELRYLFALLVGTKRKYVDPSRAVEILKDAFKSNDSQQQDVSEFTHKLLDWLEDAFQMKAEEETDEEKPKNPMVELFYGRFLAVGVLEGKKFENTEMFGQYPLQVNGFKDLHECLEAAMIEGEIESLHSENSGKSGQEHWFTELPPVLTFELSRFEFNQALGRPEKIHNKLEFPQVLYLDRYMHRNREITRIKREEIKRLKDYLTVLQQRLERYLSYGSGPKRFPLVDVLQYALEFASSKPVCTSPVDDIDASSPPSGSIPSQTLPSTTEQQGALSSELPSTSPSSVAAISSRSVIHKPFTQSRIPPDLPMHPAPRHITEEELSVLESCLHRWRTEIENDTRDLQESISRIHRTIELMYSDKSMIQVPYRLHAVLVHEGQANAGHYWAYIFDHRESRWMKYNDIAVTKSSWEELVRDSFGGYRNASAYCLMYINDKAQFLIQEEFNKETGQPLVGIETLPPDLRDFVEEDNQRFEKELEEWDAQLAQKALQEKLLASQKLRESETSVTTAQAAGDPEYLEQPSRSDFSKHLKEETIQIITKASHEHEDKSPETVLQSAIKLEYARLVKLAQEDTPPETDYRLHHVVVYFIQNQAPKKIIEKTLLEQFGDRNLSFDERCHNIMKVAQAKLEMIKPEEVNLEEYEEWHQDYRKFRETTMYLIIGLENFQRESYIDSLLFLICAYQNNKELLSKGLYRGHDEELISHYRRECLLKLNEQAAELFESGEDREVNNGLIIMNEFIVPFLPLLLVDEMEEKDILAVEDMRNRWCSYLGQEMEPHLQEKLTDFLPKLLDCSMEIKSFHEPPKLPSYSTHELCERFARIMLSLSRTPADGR
Method in brief: as §1

USP28 = target: T4, USP28 (UniProt Q96RU2)
T4 sequence (whole entry): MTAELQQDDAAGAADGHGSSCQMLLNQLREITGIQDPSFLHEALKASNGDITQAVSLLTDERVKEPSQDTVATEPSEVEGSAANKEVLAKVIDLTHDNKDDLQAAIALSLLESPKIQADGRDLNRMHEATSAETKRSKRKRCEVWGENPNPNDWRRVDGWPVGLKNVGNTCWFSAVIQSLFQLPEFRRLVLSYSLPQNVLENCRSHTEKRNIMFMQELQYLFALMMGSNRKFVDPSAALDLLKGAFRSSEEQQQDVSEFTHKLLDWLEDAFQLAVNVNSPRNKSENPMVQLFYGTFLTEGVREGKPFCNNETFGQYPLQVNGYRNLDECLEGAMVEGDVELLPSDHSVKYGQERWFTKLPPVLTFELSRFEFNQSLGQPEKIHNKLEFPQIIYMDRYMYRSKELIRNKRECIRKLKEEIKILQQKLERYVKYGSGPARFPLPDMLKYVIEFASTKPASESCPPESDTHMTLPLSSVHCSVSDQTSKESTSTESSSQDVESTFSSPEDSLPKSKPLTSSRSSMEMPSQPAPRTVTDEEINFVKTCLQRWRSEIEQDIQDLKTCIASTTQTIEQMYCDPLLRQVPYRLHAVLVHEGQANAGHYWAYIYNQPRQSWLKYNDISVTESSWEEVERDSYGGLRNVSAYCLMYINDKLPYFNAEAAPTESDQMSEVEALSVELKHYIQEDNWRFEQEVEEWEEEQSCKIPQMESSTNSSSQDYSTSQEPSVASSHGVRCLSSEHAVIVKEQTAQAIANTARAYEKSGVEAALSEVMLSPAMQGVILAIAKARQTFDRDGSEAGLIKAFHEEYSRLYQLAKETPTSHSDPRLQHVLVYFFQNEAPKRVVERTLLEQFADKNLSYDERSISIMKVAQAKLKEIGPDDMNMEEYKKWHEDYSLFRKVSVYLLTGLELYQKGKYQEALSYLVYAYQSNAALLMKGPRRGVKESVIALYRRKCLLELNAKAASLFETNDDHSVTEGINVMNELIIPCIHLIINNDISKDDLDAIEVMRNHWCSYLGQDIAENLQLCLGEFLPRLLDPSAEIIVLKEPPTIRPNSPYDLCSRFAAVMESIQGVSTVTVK
Method in brief: as §1

Measured: log2 ratio of Biotin-Ahx-Ub-VS probe labelling

Sequence of USP24 (Q9UPU5 whole entry): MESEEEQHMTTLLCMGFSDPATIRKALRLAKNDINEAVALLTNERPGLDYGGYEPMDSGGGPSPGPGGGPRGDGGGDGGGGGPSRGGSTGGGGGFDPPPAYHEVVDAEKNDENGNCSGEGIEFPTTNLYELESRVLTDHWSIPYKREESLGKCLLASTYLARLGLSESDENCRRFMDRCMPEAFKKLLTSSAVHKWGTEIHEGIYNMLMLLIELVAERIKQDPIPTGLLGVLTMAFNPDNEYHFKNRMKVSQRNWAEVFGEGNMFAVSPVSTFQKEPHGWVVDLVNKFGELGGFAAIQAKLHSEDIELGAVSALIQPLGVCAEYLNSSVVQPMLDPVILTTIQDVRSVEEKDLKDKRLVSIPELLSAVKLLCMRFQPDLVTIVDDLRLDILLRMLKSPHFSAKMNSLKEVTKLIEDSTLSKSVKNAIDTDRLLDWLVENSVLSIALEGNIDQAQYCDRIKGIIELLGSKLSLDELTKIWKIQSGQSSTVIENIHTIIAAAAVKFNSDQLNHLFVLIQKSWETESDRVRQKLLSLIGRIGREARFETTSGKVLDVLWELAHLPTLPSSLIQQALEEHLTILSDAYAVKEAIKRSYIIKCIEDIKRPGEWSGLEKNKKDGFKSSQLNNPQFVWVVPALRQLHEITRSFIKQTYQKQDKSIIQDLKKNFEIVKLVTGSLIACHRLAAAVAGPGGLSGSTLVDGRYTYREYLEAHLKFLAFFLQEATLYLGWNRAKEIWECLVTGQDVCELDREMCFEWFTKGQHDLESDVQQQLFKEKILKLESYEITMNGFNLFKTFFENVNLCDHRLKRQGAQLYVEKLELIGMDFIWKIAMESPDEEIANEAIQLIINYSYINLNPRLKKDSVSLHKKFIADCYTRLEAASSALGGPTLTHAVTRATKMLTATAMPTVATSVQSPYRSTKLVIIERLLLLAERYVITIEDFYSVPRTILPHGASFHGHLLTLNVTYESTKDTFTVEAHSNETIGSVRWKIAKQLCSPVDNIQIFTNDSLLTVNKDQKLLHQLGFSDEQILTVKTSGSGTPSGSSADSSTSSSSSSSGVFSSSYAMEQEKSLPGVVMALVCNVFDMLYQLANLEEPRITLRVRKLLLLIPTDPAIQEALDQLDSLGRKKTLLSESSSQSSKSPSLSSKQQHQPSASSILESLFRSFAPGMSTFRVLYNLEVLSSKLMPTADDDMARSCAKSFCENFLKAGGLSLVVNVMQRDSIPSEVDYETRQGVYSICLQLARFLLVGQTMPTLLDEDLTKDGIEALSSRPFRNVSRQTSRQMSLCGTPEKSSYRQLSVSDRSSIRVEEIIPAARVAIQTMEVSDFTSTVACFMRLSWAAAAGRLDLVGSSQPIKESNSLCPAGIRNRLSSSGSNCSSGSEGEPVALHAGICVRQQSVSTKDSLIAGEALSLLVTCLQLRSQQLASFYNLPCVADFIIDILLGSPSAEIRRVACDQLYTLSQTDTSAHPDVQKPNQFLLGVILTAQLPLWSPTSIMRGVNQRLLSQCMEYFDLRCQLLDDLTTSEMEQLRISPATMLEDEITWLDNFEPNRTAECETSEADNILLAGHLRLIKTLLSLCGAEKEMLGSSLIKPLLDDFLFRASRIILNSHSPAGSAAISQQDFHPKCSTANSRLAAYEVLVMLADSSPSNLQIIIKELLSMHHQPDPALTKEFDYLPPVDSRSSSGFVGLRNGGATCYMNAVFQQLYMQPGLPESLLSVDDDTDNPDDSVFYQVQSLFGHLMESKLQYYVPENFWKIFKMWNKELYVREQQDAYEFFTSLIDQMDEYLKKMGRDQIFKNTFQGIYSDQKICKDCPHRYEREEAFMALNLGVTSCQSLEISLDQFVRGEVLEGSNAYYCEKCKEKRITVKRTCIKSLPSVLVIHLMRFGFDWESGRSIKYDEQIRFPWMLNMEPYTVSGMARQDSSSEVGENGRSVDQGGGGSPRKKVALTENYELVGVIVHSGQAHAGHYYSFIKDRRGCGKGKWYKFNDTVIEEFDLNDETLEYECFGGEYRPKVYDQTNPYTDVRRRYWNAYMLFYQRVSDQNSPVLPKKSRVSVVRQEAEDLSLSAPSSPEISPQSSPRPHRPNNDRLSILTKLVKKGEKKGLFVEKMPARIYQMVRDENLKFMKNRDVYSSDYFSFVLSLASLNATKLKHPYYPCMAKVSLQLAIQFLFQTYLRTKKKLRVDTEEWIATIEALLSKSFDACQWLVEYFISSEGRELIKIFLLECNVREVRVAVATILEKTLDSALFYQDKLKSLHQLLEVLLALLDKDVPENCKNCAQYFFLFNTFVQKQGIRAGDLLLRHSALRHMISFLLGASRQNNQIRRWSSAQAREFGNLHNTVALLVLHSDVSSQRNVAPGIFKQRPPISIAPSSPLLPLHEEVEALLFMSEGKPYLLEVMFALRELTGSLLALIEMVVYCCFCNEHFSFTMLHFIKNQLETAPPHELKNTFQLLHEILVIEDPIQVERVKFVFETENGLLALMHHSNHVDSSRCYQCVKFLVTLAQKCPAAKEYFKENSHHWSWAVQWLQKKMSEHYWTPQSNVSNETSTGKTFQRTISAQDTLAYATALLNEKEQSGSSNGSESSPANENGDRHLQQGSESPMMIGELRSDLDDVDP

O=C(CCl)N[C@H]1CCS(=O)(=O)c2ccccc21
inactive: USP19 -0.274 | USP22 -0.119 | USP24 -0.386 | USP25 -0.264 | USP28 -0.582
